Reference: PubChem BioAssay AID504700 (The Scripps Research Institute Molecular Screening Center, 2011)
The whole screen tested about 340,000 compounds, of which about 270 (0.079%) were called active. The full list was thinned out, with actives kept by preference. Values without a mark were called inactive.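 The calls were made as follows: active = activation above a cutoff set at the mean over all compounds plus 3 SD (cut at about 18% in these data); inactive = the rest.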

The compounds below were run against cAMP-dependent protein kinase catalytic subunit beta (Homo sapiens) + cAMP-dependent protein kinase type II-beta regulatory subunit (Homo sapiens) (UniProt P22694+P31323) (assay: compounds dissociating PKAc from R2B subunit – biochemical, fluorescence polarization, Cy5-IP20, human, primary screen (AID 504700;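 also: higher means more holoenzyme dissociation and a rise in polarization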)). Conditions: PKA-R2B holoenzyme dissociation, at 11.4 µM, hits give high values, 0% DMSO only, 100% 113 µM cGMP, R2B truncated from residue 108, S112A mutant.
cAMP-dependent protein kinase catalytic subunit beta (Homo sapiens) + cAMP-dependent protein kinase type II-beta regulatory subunit (Homo sapiens), sequence (P31323 whole entry, looked up, other chains not shown, the tested form may be a part): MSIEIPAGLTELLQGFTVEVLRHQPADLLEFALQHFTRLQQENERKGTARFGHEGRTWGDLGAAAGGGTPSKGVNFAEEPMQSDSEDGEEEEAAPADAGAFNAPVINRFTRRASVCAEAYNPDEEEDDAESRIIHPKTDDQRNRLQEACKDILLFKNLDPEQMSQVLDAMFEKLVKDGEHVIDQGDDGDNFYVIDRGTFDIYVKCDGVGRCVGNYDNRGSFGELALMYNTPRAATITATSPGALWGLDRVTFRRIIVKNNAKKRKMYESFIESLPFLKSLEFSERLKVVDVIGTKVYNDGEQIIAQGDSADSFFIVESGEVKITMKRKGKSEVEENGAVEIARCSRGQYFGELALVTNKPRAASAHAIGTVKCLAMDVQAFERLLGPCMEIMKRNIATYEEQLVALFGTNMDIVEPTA

Point of comparison: `O=C(COC(=O)c1cncc(Br)c1)Nc1ccc(S(=O)(=O)N2CCOCC2)cc1`, activation -6.43%. Against it:
- C[C@H]1CN([C@@H](C)CO)S(=O)(=O)c2ccc(-c3cccc(F)c3)cc2O[C@@H]1CN(C)C — higher, -5.98%
- COc1ccc2nc(-c3ccccn3)ccc2c1 — higher, -2.17%
- COc1ccc(Cn2c(=O)oc3ccccc32)cc1 — higher, -4.8%
- O=C1[C@H]2[C@@H](c3ccc(C(F)(F)F)cc3)N[C@]3(CCCN(Cc4ccc(Cl)cc4)C3=O)[C@H]2C(=O)N1Cc1ccccc1 — lower, -7.06%
- COc1ccc(-c2ccc(CN3C(CC(C)C)C(=O)N(Cc4cn(CC5CCCCC5)nn4)CCS3(=O)=O)cc2)cn1 (stereo unspecified) — higher, 5.33%
- CCOC(=O)c1cc(-c2sc(NC(=O)c3ccccc3)nc2C)n(CCO)n1 — higher, -2.07%
- COC(=O)[C@H]1C[C@H](OC(=O)NCc2ccccc2)[C@@]2(O)CN(S(=O)(=O)c3ccc(C)cc3)CC2[C@H]1C(=O)OC (stereo partly specified) — higher, 1.85%
- O=C(C[C@H]1C[C@@H]2c3cc(NC(=O)C4CCC4)ccc3O[C@@H]2[C@H](CO)O1)NC1CCCCC1 — higher, -4.88%
- CCN(CC(=O)Nc1ccc(NC(C)=O)cc1)C(=O)C1CC(=O)N(c2ccc3c(c2)OCCO3)C1 (stereo unspecified) — higher, 1.33%
- Cc1ccccc1-c1ccc2c(c1)O[C@@H](CN(C)Cc1ccc(C(=O)O)cc1)[C@@H](C)CN([C@H](C)CO)S2(=O)=O — higher, 1.68%
- Cc1cc(C)c2cc(C#N)c(N3CCNCC3)nc2c1 — higher, 5.23%
- COCC1CCCCN1C(=O)c1cc(COc2ccc(C)c(C)c2)on1 (stereo unspecified) — lower, -6.78%
- c1ccc(CNCc2ccc(CNCc3ccccc3)cc2)cc1 — higher, -1.27%
- C[C@@H]1CN([C@H](C)CO)C(=O)CCCn2nncc2CO[C@@H]1CN(C)S(=O)(=O)c1cccc(C#N)c1 — higher, 5.67%
- O=C(c1ccccc1)N1CCN(c2cc(-c3ccccc3)nc3cc(-c4cccc(Cl)c4)nn23)CC1 — higher, -2.44%
- C[C@H]1NS(=O)(=O)c2cc(Cl)ccc2O[C@@H]1c1ccccc1 — higher, -0.08%
- S=C(NN=Cc1ccccn1)Nc1ccccn1 — higher, 12.6%
- CN1OC[C@@H]2CN(C(=O)c3ccc(-c4ccccc4)cc3)[C@H](c3ccc(-c4cccc(F)c4)cc3)C[C@@H]21 — lower, -8.75%
- C[C@H](CO)N1C[C@H](C)[C@H](CN(C)C(=O)Nc2ccc3c(c2)OCO3)Oc2ncc(Br)cc2C1=O — higher, 6.88%
- O=C(c1cccs1)N1C[C@H](n2cc(C3CC3)nn2)[C@@H](O)C[C@@H]1c1ccccc1 — higher, 5.94%
- N#CCSc1ccccc1NC(=O)CN1C(=O)NC(CCc2ccccc2)C1=O (stereo unspecified) — higher, 0.61%
- COC(=O)c1ccccc1N=NNc1ccc([N+](=O)[O-])cc1 — higher, 7.66%
- O=C1NC(Cc2ccccc2)c2nc3ccc(Br)cc3c(=O)n2-c2cc3ccccc3cc21 (stereo unspecified) — lower, -6.52%
- COc1cc(C(=O)N2CCOC23CCN(Cc2ccccc2)CC3)cc(OC)c1OC — higher, 5.01%
- CC(=O)c1ccc(OCC(=O)N(C)C2CCS(=O)(=O)C2)cc1 (stereo unspecified) — higher, -5.08%
- C[C@@H]1CN([C@H](C)CO)S(=O)(=O)c2ccc(C#C[C@@H](C)O)cc2O[C@@H]1CN(C)Cc1ccc(-c2ccccc2)cc1 — lower, -12.3%
- O=C(NCCN1CCOCC1)c1ccc2c(c1)N(Cc1cccc(Cl)c1)C(=O)c1ccccc1S2(=O)=O — higher, -0.88%
- COc1ccc(NC2CCCN(C(=O)c3ccccc3-c3ncc[nH]3)C2)cc1 (stereo unspecified) — lower, -6.86%
- Cc1sc2ncnc(SCC(=O)NC3CCS(=O)(=O)C3)c2c1C (stereo unspecified) — lower, -9.19%
- CN(c1ccccc1)S(=O)(=O)c1ccc(C(=O)NCc2cccnc2)cc1 — higher, -3.42%
- O=C(COC(=O)CCc1c[nH]c2ccccc12)Nc1cccc(Cl)c1 — higher, 1.73%
- CCOC(=O)c1cc(-c2sc(NC(=O)c3ccccc3)nc2C)n(Cc2ccccc2)n1 — higher, -0.16%
- O=C(COC(=O)c1ccc(S(=O)(=O)N2CCCCCC2)cc1)Nc1ccccc1C(F)(F)F — lower, -16.8%
- CN(Cc1ccccc1)C(=O)CCC1CCN(C(=O)c2ccco2)CC1 — higher, 2.88%
- Cc1[nH]c2ccccc2c1C(=O)C(=O)NCc1nnnn1-c1cccc(F)c1 — higher, -2.65%
- Cc1cc(C)n2nc(C(=O)N3CCN(Cc4ccc5c(c4)OCO5)CC3)nc2n1 — lower, -11.3%
- Cn1c(=O)cc(OCCCC(=O)N2CCN(Cc3ccc4c(c3)OCO4)CC2)c2ccccc21 — lower, -7.18%
- CCN1C(=O)[C@H]2[C@@H](c3ccccc3)N[C@]3(CCCN(Cc4ccc(C)cc4)C3=O)[C@H]2C1=O — higher, 0.79%
- O=C(NCCS(=O)(=O)N1CCN(c2ccccc2)CC1)c1cc(=O)c2ccccc2o1 — lower, -13.1%
- CCCCN1C(=O)C(CC(=O)NC(c2ccccc2)c2ccccc2)CC(C(=O)N2CCOCC2)=C1C (stereo unspecified) — higher, -5.21%
- Cc1ccccc1NC(=O)Cc1nc(COC(=O)C(C)(C)Oc2ccc(Cl)cc2)cs1 — higher, 3.15%
- C/C(COc1ccccc1)=N\NC(=O)c1nnn(-c2nonc2N)c1-c1ccc(C)cc1 — lower, -17.1%
- CCCc1c(C)nc2scc(-c3ccc(Cl)cc3)n2c1=O — higher, -2.72%
- CSc1ncnc2c1ncn2CCCNCc1cccs1 — higher, 2.56%
- CCC(Oc1ccccc1)C(=O)OCC(=O)Nc1c(C)nn(-c2ccccc2)c1C (stereo unspecified) — higher, -5.13%
- COc1cccc(OCC(=O)NCCS(=O)(=O)N2CCN(c3ccccc3)CC2)c1 — higher, 0.99%
- CNC(=O)C[C@H]1C(=O)N(Cc2ccccc2)C[C@@H]1CSC — lower, -9.1%
- COc1ncnc2c1ncn2CCCNCCN1CCOCC1 — higher, 4.38%
- O=S1(=O)CCN(Cc2ccccc2)CC1 — higher, -1.42%

With `O=C(CCCN1C(=O)c2cccc3cccc(c23)C1=O)N1CCN(Cc2ccc3c(c2)OCO3)CC1` the activation was 18.8% (active).
